From PubChem BioAssay (EPA / NIEHS)
Records with an inconclusive call do not appear. The source made the active and inactive calls. Rule for the calls, unless noted: active = hit-call score of the fitted dose curve at least 0.9, where 1 is the maximum; inconclusive = response in the unintended direction; inactive = score below 0.9.

Columns and labels:
[1] = target: Retinoic acid receptor RXR-alpha (Homo sapiens) (UniProt P19793); experiment: ATG_RXRa_TRANS: Attagene TRANS-FACTORIAL HepG2 Assay for human Retinoid X Receptor alpha (RXRa) (AID 2283012)
Chain of Retinoic acid receptor RXR-alpha (Homo sapiens) (P19793 whole entry, looked up, the tested form may be a part): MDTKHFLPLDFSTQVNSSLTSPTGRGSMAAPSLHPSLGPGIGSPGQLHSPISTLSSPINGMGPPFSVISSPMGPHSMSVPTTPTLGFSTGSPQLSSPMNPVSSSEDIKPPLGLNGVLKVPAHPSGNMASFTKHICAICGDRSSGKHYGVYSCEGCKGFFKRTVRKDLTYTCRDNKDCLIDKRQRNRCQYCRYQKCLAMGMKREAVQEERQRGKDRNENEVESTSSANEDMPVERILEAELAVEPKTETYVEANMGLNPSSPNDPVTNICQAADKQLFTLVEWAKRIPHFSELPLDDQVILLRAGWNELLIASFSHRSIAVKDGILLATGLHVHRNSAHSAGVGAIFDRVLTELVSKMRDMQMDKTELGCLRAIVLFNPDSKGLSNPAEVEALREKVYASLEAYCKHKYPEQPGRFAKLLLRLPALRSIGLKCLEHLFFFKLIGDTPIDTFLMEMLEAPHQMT
Method in brief: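 Read-out: fluorescent reporter-transcript fragments quantified by capillary electrophoresis after RT-PCR. Transiently transfected HepG2 cells carrying GAL4-UAS reporters and NR-GAL4 chimeras were exposed to chemical for 24 h; activity scored as increase over DMSO.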

[2] = target: human Retinoid X Receptor beta (RXRb), RXRB (gene 6257) (UniProt P28702); experiment: ATG_RXRb_TRANS: Attagene TRANS-FACTORIAL HepG2 Assay for human Retinoid X Receptor beta (RXRb) (AID 2283013)
Chain of human Retinoid X Receptor beta (RXRb), RXRB (gene 6257) (P28702 whole entry, looked up, the tested form may be a part): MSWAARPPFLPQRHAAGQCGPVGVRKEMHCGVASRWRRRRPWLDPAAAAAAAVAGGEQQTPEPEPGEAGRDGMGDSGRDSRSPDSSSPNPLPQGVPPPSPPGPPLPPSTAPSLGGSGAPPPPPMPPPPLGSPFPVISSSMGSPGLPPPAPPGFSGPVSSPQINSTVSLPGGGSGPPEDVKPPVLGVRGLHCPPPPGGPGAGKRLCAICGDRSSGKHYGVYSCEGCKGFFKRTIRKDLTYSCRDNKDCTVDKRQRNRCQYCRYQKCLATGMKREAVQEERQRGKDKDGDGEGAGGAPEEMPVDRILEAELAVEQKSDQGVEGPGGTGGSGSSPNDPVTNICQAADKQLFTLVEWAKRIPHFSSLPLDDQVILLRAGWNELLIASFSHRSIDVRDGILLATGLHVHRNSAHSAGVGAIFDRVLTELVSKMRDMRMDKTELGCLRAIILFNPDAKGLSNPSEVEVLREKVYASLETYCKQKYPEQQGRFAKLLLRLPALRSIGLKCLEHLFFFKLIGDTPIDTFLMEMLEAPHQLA
Method in brief: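 Read-out: reporter mRNA induction via RT-PCR plus capillary electrophoresis fluorescence, analysed as signal increase relative to DMSO. Cells were human HepG2, transiently transfected with GAL4-UAS reporter constructs and chimeric receptor-Gal4 fusions, dosed for 24 h.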

[3] = target: human Thyroid Receptor alpha (THRa1), THRA (gene 7067) (UniProt P10827); experiment: ATG_THRa1_TRANS: Attagene TRANS-FACTORIAL HepG2 Assay for human Thyroid Receptor alpha (THRa1) (AID 2283014)
Chain of human Thyroid Receptor alpha (THRa1), THRA (gene 7067) (P10827 whole entry, looked up, the tested form may be a part): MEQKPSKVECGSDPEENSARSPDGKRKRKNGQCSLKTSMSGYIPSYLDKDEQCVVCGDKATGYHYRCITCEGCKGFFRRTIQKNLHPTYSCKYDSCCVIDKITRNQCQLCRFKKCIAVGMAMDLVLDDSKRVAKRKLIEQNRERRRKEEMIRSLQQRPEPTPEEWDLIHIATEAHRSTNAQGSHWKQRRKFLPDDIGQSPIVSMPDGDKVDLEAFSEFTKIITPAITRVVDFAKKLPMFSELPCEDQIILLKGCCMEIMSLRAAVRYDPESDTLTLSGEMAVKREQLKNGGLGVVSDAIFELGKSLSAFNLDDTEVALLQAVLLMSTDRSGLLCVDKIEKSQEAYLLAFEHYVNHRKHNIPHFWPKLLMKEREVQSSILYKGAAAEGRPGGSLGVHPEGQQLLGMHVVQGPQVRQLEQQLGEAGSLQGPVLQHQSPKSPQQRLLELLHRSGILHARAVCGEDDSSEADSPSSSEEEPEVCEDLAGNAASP
Method in brief: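 Transcripts from GAL4-UAS-driven reporters, measured after 24 h compound exposure by RT-PCR plus capillary electrophoresis of 6-FAM-labeled fragments, were fitted for gain of signal relative to DMSO. Cells: transiently transfected HepG2 expressing NR-Gal4 chimeras.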

[4] = target: human Vitamin D Receptor (VDR), VDR (gene 7421) (UniProt P11473); experiment: ATG_VDR_TRANS: Attagene TRANS-FACTORIAL HepG2 Assay for human Vitamin D Receptor (VDR) (AID 2283022)
Chain of human Vitamin D Receptor (VDR), VDR (gene 7421) (P11473 whole entry, looked up, the tested form may be a part): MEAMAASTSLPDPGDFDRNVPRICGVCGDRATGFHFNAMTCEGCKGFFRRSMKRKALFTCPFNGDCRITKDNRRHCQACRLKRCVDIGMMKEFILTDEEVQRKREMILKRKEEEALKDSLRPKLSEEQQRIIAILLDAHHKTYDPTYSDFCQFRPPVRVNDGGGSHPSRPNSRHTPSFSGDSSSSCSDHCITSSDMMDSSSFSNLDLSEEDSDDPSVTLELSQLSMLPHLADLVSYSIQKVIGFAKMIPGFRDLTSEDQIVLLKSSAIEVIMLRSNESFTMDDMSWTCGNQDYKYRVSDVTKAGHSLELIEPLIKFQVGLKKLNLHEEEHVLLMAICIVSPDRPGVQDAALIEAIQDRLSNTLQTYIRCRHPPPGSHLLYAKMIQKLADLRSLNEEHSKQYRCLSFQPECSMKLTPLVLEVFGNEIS
Method in brief: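 Transactivation by an exogenous VDR-Gal4 chimera in transiently transfected HepG2 cells was measured as reporter transcript level 24 hours after chemical treatment. RT-PCR products were analysed by capillary electrophoresis and fitted in the positive direction relative to DMSO.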

[5] = read-out: E-selectin (Homo sapiens) (UniProt P16581); experiment: BSK_3C_Eselectin: BioMAP Diversity Plus: 3C Assay for Eselectin Biomarker Activity (AID 2283015; active = hit-call score of the fitted dose curve at least 0.9, where 1 is the maximum; inactive = score below 0.9;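 note: cell surface E-selectin protein quantified by ELISA 24 h after dosing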); conditions: primary human endothelial cells (HUVEC); actives raise or lower the signal
Method in brief: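 E-selectin ELISA readout, fitted bidirectionally relative to DMSO, taken 24 h post-dosing in HUVEC cultures of the 3C system. Overt cytotoxicity tracked with sulforhodamine B staining of parallel wells.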

[6] = read-out: Interleukin-1 alpha (IL1a), IL1A (gene 3552); experiment: BSK_BE3C_IL1a: BioMAP Diversity Plus: BE3C Assay for Interleukin-1 alpha (IL1a) Biomarker Activity (AID 2283016; active = hit-call score of the fitted dose curve at least 0.9, where 1 is the maximum; inactive = score below 0.9); conditions: primary human bronchial epithelial cells; actives raise or lower the signal
Method in brief: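 ELISA read-out of IL-1a from human lung bronchial epithelial primary cells, 24 h post-dose. Gain or loss of signal fitted relative to DMSO negative control.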

[7] = read-out: Monocyte Chemoattractant Protein-1 (MCP1), CCL2 (gene 6347); experiment: BSK_3C_MCP1: BioMAP Diversity Plus: 3C Assay for Monocyte Chemoattractant Protein-1 (MCP1) Biomarker Activity (AID 2283017; active = hit-call score of the fitted dose curve at least 0.9, where 1 is the maximum; inactive = score below 0.9); conditions: primary human endothelial cells (HUVEC); actives raise or lower the signal
Method in brief: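 MCP-1 was measured by ELISA 24 h after dosing in primary HUVEC 3C cultures and fitted in both directions relative to DMSO; cytotoxicity was checked by SRB total-protein staining in parallel wells.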

[8] = read-out: Monocyte Chemoattractant Protein-1 (MCP1), CCL2 (gene 6347); experiment: BSK_4H_MCP1: BioMAP Diversity Plus: 4H Assay for Monocyte Chemoattractant Protein-1 (MCP1) Biomarker Activity (AID 2283018; active = hit-call score of the fitted dose curve at least 0.9, where 1 is the maximum; inactive = score below 0.9); conditions: primary human endothelial cells (HUVEC); actives raise or lower the signal
Method in brief: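 HUVEC primary cells, 24 h post-dose, MCP-1 by ELISA. Gain or loss of signal fitted bidirectionally vs DMSO baseline. Cytotoxicity: SRB stain (0.1% after 10% TCA fixation), read 560 nm, parallel cultures.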

[9] = read-out: Human Leukocyte Antigen - DR isotype (HLADR), HLA-DRA (gene 3122); experiment: BSK_3C_HLADR: BioMAP Diversity Plus: 3C Assay for Human Leukocyte Antigen - DR isotype (HLADR) Biomarker Activity (AID 2283019; active = hit-call score of the fitted dose curve at least 0.9, where 1 is the maximum; inactive = score below 0.9); conditions: primary human endothelial cells (HUVEC); actives raise or lower the signal
Method in brief: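 Bidirectional fitting against DMSO was applied to the HLA-DR ELISA signal from human umbilical vein endothelial cells, 24 h post-dose. Cytotoxicity came from parallel SRB total-protein staining; 3C proliferation was counted by SRB at 48 h.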

[10] = read-out: Interleukin-8 (IL8), CXCL8 (gene 3576); experiment: BSK_3C_IL8: BioMAP Diversity Plus: 3C Assay for Interleukin-8 (IL8) Biomarker Activity (AID 2283020; active = hit-call score of the fitted dose curve at least 0.9, where 1 is the maximum; inactive = score below 0.9); conditions: primary human endothelial cells (HUVEC); actives raise or lower the signal
Method in brief: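 HUVEC, 3C stimulation; 24 h compound exposure; IL-8 read by ELISA; gain or loss of signal fitted relative to DMSO control.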

[11] = read-out: Monokine induced gamma interferon (MIG), CXCL9 (gene 4283); experiment: BSK_3C_MIG: BioMAP Diversity Plus: 3C Assay for Monokine induced gamma interferon (MIG) Biomarker Activity (AID 2283021; active = hit-call score of the fitted dose curve at least 0.9, where 1 is the maximum; inactive = score below 0.9); conditions: primary human endothelial cells (HUVEC); actives raise or lower the signal
Method in brief: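 HUVEC, 3C system; 24 h chemical exposure; MIG by ELISA; bidirectional fit vs DMSO baseline.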

[12] = BSK_3C_SRB: Viability Assessment in the BioMAP Diversity Plus: 3C Assay (AID 2283023; active = hit-call score of the fitted dose curve at least 0.9, where 1 is the maximum; inactive = score below 0.9;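 note: fitted both ways against DMSO so a hit may be signal rise or drop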); conditions: primary human endothelial cells (HUVEC)
Method in brief: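 Cytotoxicity readout in parallel HUVEC 3C cultures: after 24 h compound exposure, cells fixed with 10% TCA, stained with 0.1% SRB and read at 560 nm. Gain or loss relative to DMSO fitted.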

[13] = read-out: Matrix Metallopeptidase 1 (MMP1), MMP1 (gene 4312); experiment: BSK_BE3C_MMP1: BioMAP Diversity Plus: BE3C Assay for Matrix Metallopeptidase 1 (MMP1) Biomarker Activity (AID 2283024; active = hit-call score of the fitted dose curve at least 0.9, where 1 is the maximum; inactive = score below 0.9); conditions: primary human bronchial epithelial cells; actives raise or lower the signal
Method in brief: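 ELISA read-out of MMP1 in human lung bronchial epithelial primary cultures, 24 h post-dose; bidirectional curve fit vs DMSO baseline, gain or loss of signal scored.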

[14] = BSK_3C_Vis: BioMAP Diversity Plus: 3C Assay for Morphology Visualization (AID 2283025; active = hit-call score of the fitted dose curve at least 0.9, where 1 is the maximum; inactive = score below 0.9;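 note: fitted both ways so gain or loss versus DMSO counts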;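 for AC50: light microscopy image of cell morphology used as background control; cells imaged 24 h after dosing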); conditions: primary human endothelial cells (HUVEC)
Method in brief: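 HUVEC, 3C system; light microscopy of morphology at 24 h post-dose. Bidirectional fit vs DMSO baseline. Secondary readout, background-control function.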

[15] = read-out: Pselectin, SELP (gene 6403); experiment: BSK_4H_Pselectin: BioMAP Diversity Plus: 4H Assay for Pselectin Biomarker Activity (AID 2283026; active = hit-call score of the fitted dose curve at least 0.9, where 1 is the maximum; inactive = score below 0.9); conditions: primary human endothelial cells (HUVEC); actives raise or lower the signal
Method in brief: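 HUVEC, 24 h chemical exposure; P-selectin read by ELISA. Bidirectional curve fit vs DMSO baseline; gain or loss of signal scored.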

[16] = BSK_4H_SRB: Viability Assessment in the BioMAP Diversity Plus: 4H Assay (AID 2283027; active = hit-call score of the fitted dose curve at least 0.9, where 1 is the maximum; inactive = score below 0.9;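 note: cells exposed to compound for 24 h before staining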); conditions: primary human endothelial cells (HUVEC)
Method in brief: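 Cytotoxicity readout: sulforhodamine B (0.1%) staining of total protein after 10% TCA fixation, measured at 560 nm in human umbilical vein endothelium at 24 h. DMSO set the baseline; fitting was bidirectional.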

[17] = read-out: Urokinase-type plasminogen activator receptor (uPAR), PLAUR (gene 5329); experiment: BSK_4H_uPAR: BioMAP Diversity Plus: 4H Assay for Urokinase-type plasminogen activator receptor (uPAR) Biomarker Activity (AID 2283030; active = hit-call score of the fitted dose curve at least 0.9, where 1 is the maximum; inactive = score below 0.9); conditions: primary human endothelial cells (HUVEC); actives raise or lower the signal
Method in brief: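 uPAR level read by ELISA on HUVEC cultures (BioMAP 4H) 24 h post-dosing, analyzed for gain or loss relative to DMSO. Parallel SRB staining assessed overt cytotoxicity.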

[18] = read-out: Vascular endothelial growth factor receptor 2 (Homo sapiens) (UniProt P35968); experiment: BSK_4H_VEGFRII: BioMAP Diversity Plus: 4H Assay for Vascular endothelial growth factor receptor 2 (VEGFR2) Biomarker Activity (AID 2283031; active = hit-call score of the fitted dose curve at least 0.9, where 1 is the maximum; inactive = score below 0.9); conditions: primary human endothelial cells (HUVEC); actives raise or lower the signal
Method in brief: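 Measured by ELISA after 24 h of compound treatment: VEGFR2 on primary human umbilical vein endothelial cells, fitted in both directions relative to DMSO. Parallel cultures received SRB staining (560 nm) for overt cytotoxicity.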

[19] = read-out: Human Leukocyte Antigen - DR isotype (HLADR), HLA-DRA (gene 3122); experiment: BSK_BE3C_HLADR: BioMAP Diversity Plus: BE3C Assay for Human Leukocyte Antigen - DR isotype (HLADR) Biomarker Activity (AID 2283032; active = hit-call score of the fitted dose curve at least 0.9, where 1 is the maximum; inactive = score below 0.9); conditions: primary human bronchial epithelial cells; actives raise or lower the signal
Method in brief: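 Primary human bronchial epithelial cells (BE3C); 24 h chemical exposure; HLA-DR by ELISA; bidirectional curve fit vs DMSO baseline.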

Measured: AC50

Chain of E-selectin (Homo sapiens) (P16581 whole entry, looked up): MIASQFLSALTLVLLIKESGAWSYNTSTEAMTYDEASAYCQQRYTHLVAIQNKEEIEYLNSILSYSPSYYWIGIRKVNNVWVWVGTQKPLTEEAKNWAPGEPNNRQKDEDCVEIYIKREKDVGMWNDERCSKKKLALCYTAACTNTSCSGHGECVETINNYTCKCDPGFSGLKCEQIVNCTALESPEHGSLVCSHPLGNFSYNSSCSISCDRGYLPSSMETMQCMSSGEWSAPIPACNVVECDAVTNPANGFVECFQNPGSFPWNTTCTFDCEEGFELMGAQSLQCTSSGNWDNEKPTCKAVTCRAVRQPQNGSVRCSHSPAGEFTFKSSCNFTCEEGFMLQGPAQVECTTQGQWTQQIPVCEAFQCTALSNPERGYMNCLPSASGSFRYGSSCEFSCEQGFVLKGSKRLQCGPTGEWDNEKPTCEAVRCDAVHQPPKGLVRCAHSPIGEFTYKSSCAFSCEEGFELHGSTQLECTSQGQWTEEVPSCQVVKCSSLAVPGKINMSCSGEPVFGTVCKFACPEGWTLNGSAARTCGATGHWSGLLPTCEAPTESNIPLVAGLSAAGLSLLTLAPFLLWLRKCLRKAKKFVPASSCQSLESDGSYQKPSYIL

CCCCC(CC)COC(=O)c1ccccc1 (centres undefined)
active: [2] 60.9 µM
inactive: [1] | [3] | [4]

CCc1ccc2c(c1)C(=O)c1ccccc1C2=O
inactive: [1] | [2] | [3] | [4]

O=[N+]([O-])c1ccc(CO)cc1
inactive: [1] | [2] | [3]

[Cl][Bi]([Cl])([c]1ccccc1)([c]1ccccc1)[c]1ccccc1
inactive: [3]
active: [1] 5.6 µM | [2] 1.04 µM

CC(C)c1ccc2cc(C(C)C)ccc2c1
active: [2] 20.8 µM
inactive: [1] | [3] | [4]

O=c1cc(-c2ccccc2)oc2ccccc12
inactive: [1] | [2] | [3] | [4]

Cc1cccc(N(C)C(=S)Oc2ccc3ccccc3c2)c1
inactive: [1] | [3] | [4]
active: [2] 32.6 µM

C[Si](C)O[Si](C)(C)O[Si](C)(C)O[Si](C)C
inactive: [1] | [2] | [3]

CC(CC=O)CCCC(C)(C)O (centres undefined)
inactive: [1] | [2] | [3] | [4]

Cc1ccc(C(C)c2ccc(C)c(C)c2)cc1C
inactive: [1] | [2] | [3] | [4]

O=C(Nc1ccccc1SSc1ccccc1NC(=O)c1ccccc1)c1ccccc1
active: [7] 8.27 µM | [8] 9.13 µM | [9] 10 µM | [14] 14.1 µM
inactive: [1] | [2] | [3] | [5] | [6] | [10] | [11] | [12] | [13] | [15] | [16] | [17] | [18] | [19]

O=C(Nc1ccccc1)c1ccccc1O
inactive: [1] | [2] | [3]

O=C1CC2CC1C1CCCC21 (centres undefined)
inactive: [1] | [2] | [3]

Nc1ccc(Oc2ccc(N)c(N)c2)cc1
inactive: [1] | [2] | [3]

C=CC(C)(CCC=C(C)C)OC(=O)CC(C)C (centres undefined)
inactive: [1] | [3] | [4]
active: [2] 30.5 µM

N#[N+]c1ccc2c(S(=O)(=O)[O-])cccc2c1O
inactive: [1] | [2] | [3] | [5] | [6] | [7] | [8] | [9] | [10] | [11] | [4] | [12] | [13] | [14] | [15] | [16] | [17] | [18] | [19]

CCOC(=O)Cc1cccc2ccccc12
inactive: [1] | [3] | [4]
active: [2] 89.4 µM

O=S1(=O)OC(c2ccc(O)cc2)(c2ccc(O)cc2)c2ccccc21
inactive: [1] | [2] | [3] | [4]

O=c1[nH]nc(-c2ccc([N+](=O)[O-])o2)o1
inactive: [1] | [2] | [3]

ON(Cc1ccccc1)Cc1ccccc1
inactive: [1] | [2] | [3] | [4]

O=C1c2cccc(O)c2C(=O)c2c(O)cc(CO)cc21
inactive: [1] | [2] | [3] | [4]

CC(=O)CC(N)=O
inactive: [1] | [2] | [4]

C=CCCCCCCCCC(=O)OCCCC
inactive: [1] | [4]
active: [2] 104 µM

C=CC(C)(CCC=C(C)C)OC(=O)C(C)C (centres undefined)
inactive: [1] | [3] | [4]
active: [2] 57.4 µM

O=C(c1ccccc1)C1CCC1
inactive: [1] | [2] | [4]

CC(=O)C=CC1C(C)=CCC(C)C1(C)C (centres undefined)
inactive: [1] | [3] | [4]
active: [2] 68.5 µM

Cc1ccccc1C
inactive: [1] | [3]

COC(=O)c1ccc2cc(C(=O)OC)ccc2c1
inactive: [1] | [3]

O=[N+]([O-])C1(Br)COCOC1
inactive: [1] | [2] | [4]

CC=CC(F)(F)C(F)(F)C(F)(F)F
inactive: [1] | [2] | [3] | [4]

FC(F)(F)C(=NOCC1OCCO1)c1ccc(Cl)cc1
inactive: [1] | [4]
active: [2] 20.4 µM

CC(C)(C)c1ccc(OC(=O)c2ccccc2O)cc1
inactive: [1] | [4]
active: [2] 177 µM

CCN(Cc1cccc(S(=O)(=O)O)c1)c1ccc(C(=C2C=CC(=[N+](CC)Cc3cccc(S(=O)(=O)[O-])c3)C=C2)c2ccccc2)cc1
inactive: [1] | [2] | [3] | [4]

CCCCCCCC/C=C\CCCCCCCC(=O)OCCO
inactive: [1] | [4]
active: [2] 17.7 µM

CCN(CCC#N)c1ccc(N=Nc2c(Cl)cc([N+](=O)[O-])cc2Cl)cc1
inactive: [1] | [3]

N[C@H]1C(O)O[C@H](CO)[C@H](O)[C@@H]1O (some centres undefined)
inactive: [1] | [3]

O=S(=O)(O)c1ccc2cc(O)c(S(=O)(=O)O)cc2c1
inactive: [1] | [2] | [4]
